Laboratory results: paper PMC5540273 (PLoS ONE, 2017)

Key:
Conditions in all cases: concentration: 1 μM, replicates: in singlicate; n = 1
[1] = system: JAK1(JH2domain-pseudokinase)
[2] = system: JAK2(JH1domain-catalytic)
[3] = system: JAK3(JH1domain-catalytic)
JNK1 = system: T1, JNK1
T1 construct: gene MAPK8

JNK2 = system: T2, JNK2
T2 construct: gene MAPK9

JNK3 = system: T3, JNK3
T3 construct: gene MAPK10

KIT-autoinhibited = system: KIT-autoinhibited
KIT = system: KIT
LATS1 = system: LATS1
LATS2 = system: LATS2
LCK = system: LCK
LIMK1 = system: LIMK1
LIMK2 = system: LIMK2
LKB1 = system: T4, LKB1
T4 construct: gene STK11

LOK = system: T5, LOK
T5 construct: gene STK10

LRRK2 = system: LRRK2
LTK = system: LTK
LYN = system: LYN
LZK = system: T6, LZK
T6 construct: gene MAP3K13

MAK = system: MAK
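Note: KINOMEscan kinase panel screen.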

Row | Structure (SMILES) | %Inh [1] [%] | %Inh [2] [%] | %Inh [3] [%] | %Inh (JNK1) [%] | %Inh (JNK2) [%] | %Inh (JNK3) [%] | %Inh (KIT-autoinhibited) [%] | %Inh (KIT) [%] | %Inh (LATS1) [%] | %Inh (LATS2) [%] | %Inh (LCK) [%] | %Inh (LIMK1) [%] | %Inh (LIMK2) [%] | %Inh (LKB1) [%] | %Inh (LOK) [%] | %Inh (LRRK2) [%] | %Inh (LTK) [%] | %Inh (LYN) [%] | %Inh (LZK) [%] | %Inh (MAK) [%]
1 | O=C(Nc1n[nH]c2cc(-c3ccoc3)ccc12)C1CC1 [SB-738481] | 29 | 18 | 0 | 8 | 0 | 6 | 8 | 77 | 0 | 3 | 0 | 14 | 22 | 0 | 0 | 0 | 13 | 11 | 0 | 3
2 | Nc1ncnc2c1nc(-c1ccccc1)n2-c1ccccc1 [SKF-97293] | 6 | 62 | 7 | 11 | 17 | 0 | 11 | 0 | 35 | 0 | 6 | 0 | 2 | 60 | 21 | 58 | 9 | 8 | 4 | 27
3 | Cn1cc(-c2ccc3c(c2)CCN3C(=O)Cc2cccc(Cl)c2)c2c(N)ncnc21 [GSK2606590] | 0 | 16 | 0 | 15 | 42 | 6 | 26 | 100 | 0 | 0 | 44 | 3 | 52 | 0 | 98.1 | 29 | 47 | 15 | 0 | 6
4 | Fc1ccc(-c2ncn(C3CCNCC3)c2-c2ccnc(Oc3ccc(-c4ccccc4)cc3)n2)cc1 [SB-245391] | 0 | 50 | 41 | 36 | 66 | 46 | 0 | 17 | 0 | 21 | 0 | 0 | 0 | 0 | 21 | 0 | 12 | 9 | 0 | 10
5 | COc1ccc(Nc2nccc(N3CCC(NC(=O)Nc4cccc(OC)c4)C3)n2)cc1 (stereo not drawn) [GSK1379742] | 0 | 26 | 0 | 14 | 13 | 0 | 31 | 49 | 0 | 0 | 13 | 4 | 0 | 0 | 0 | 14 | 0 | 0 | 0 | 17
6 | Cc1ccc(S(=O)(=O)Nc2ccc(Nc3nccc(Nc4cccc5[nH]ncc45)n3)cc2)cc1 [GSK581271] | 16 | 68 | 3 | 44 | 27 | 29 | 0 | 85 | 0 | 0 | 39 | 13 | 0 | 0 | 0 | 23 | 10 | 0 | 0 | 12
7 | C[C@@H]1CC[C@@H](C(=O)Nc2ccccc2)CN1c1cc(-c2ccc3c(N)n[nH]c3c2)nc(N)n1 [GSK2286062] | 2 | 0 | 0 | 0 | 13 | 1 | 0 | 18 | 0 | 2 | 2 | 0 | 3 | 20 | 0 | 0 | 0 | 0 | 0 | 22
8 | COc1ccc(-c2coc3ccc(-c4nnc(SCc5ccc(OC)c(C(F)(F)F)c5)o4)cc23)cc1 | 32 | 22 | 0 | 0 | 0 | 0 | 7 | 20 | 25 | 0 | 0 | 25 | 12 | 0 | 24 | 0 | 27 | 0 | 0 | 22
9 | COc1cccc(C2=C(Nc3ccc(Cl)c(C(=O)O)c3)C(=O)NC2=O)c1 [SB-390769] | 0 | 100 | 81 | 52 | 64 | 45 | 0 | 6 | 18 | 100 | 15 | 13 | 0 | 0 | 0 | 0 | 0 | 8 | 30 | 100
